Assays:
Assay in all cases: log2 ratio of Biotin-Ahx-Ub-VS probe labelling (fragment/DMSO); higher = less target engagement (more negative = stronger competition), active = hit call of the paper (q ≤ 0.05, log2 ratio ≤ -1)
Details in all cases: compound concentration: 200 uM; treatment time: 3 h
USP9X = USP9X (UniProt Q93008)
Method in brief: (§1)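 HEK293T lysate (495 µg per sample, in Tris/CHAPS/IGEPAL buffer with protease inhibitors) was treated in triplicate with fragment at 200 µM or with DMSO for 3 h. It was then treated with Biotin-Ahx-Ub-VS (0.5 µM final) for 1 h. Labelled DUBs were NeutrAvidin-enriched, digested with LysC and trypsin, and run by diaPASEF LC-MS/MS. Spectronaut label-free quantities were global-median-normalised. Values are average log2 ratios fragment/DMSO by unpaired t-test, using proteins with ≥2 unique peptides.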

UniProt O00487 = target: UniProt O00487
Method in brief: as §1

UniProt O00507 = target: UniProt O00507
Method in brief: as §1

UniProt P51784 = target: UniProt P51784
Method in brief: as §1

UniProt Q5T2D3 = target: T1, UniProt Q5T2D3
T1 sequence (whole entry): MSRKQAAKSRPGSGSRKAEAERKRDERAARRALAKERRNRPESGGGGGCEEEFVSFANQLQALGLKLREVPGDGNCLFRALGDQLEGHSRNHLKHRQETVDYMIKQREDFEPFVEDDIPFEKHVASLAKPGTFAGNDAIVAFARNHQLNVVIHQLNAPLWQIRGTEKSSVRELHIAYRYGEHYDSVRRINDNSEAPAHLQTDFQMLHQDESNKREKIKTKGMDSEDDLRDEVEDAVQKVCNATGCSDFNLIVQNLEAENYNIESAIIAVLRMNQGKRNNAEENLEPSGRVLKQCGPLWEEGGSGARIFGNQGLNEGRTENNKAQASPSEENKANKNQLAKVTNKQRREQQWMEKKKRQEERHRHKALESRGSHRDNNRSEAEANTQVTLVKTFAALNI
Method in brief: as §1

UniProt Q8TE49 = target: T2, UniProt Q8TE49
T2 sequence (whole entry): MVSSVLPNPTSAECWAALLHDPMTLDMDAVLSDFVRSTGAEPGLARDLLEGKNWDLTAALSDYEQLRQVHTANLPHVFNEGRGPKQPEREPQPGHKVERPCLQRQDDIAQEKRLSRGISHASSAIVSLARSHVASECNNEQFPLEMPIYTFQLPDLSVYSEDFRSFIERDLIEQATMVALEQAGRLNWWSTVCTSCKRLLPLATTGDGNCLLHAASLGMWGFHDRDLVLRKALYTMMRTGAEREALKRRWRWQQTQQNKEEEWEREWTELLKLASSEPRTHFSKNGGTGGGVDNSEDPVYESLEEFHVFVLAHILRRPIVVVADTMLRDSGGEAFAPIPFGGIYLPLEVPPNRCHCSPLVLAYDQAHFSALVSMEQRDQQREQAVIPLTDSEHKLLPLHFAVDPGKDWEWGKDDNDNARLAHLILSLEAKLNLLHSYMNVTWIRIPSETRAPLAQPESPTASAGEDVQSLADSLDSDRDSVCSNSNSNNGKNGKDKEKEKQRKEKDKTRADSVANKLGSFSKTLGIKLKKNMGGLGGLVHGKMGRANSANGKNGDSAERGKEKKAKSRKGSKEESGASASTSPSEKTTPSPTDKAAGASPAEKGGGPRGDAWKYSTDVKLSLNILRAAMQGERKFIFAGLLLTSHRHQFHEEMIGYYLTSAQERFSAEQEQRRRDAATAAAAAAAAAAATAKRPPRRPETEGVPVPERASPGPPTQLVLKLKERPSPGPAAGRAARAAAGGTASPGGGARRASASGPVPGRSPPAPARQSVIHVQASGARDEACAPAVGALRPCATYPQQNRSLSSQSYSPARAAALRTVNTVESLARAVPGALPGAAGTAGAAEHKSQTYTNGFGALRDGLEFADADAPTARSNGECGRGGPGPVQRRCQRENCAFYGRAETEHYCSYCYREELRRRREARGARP
Method in brief: as §1

UniProt Q9P2H5 = target: T3, UniProt Q9P2H5
T3 sequence (whole entry): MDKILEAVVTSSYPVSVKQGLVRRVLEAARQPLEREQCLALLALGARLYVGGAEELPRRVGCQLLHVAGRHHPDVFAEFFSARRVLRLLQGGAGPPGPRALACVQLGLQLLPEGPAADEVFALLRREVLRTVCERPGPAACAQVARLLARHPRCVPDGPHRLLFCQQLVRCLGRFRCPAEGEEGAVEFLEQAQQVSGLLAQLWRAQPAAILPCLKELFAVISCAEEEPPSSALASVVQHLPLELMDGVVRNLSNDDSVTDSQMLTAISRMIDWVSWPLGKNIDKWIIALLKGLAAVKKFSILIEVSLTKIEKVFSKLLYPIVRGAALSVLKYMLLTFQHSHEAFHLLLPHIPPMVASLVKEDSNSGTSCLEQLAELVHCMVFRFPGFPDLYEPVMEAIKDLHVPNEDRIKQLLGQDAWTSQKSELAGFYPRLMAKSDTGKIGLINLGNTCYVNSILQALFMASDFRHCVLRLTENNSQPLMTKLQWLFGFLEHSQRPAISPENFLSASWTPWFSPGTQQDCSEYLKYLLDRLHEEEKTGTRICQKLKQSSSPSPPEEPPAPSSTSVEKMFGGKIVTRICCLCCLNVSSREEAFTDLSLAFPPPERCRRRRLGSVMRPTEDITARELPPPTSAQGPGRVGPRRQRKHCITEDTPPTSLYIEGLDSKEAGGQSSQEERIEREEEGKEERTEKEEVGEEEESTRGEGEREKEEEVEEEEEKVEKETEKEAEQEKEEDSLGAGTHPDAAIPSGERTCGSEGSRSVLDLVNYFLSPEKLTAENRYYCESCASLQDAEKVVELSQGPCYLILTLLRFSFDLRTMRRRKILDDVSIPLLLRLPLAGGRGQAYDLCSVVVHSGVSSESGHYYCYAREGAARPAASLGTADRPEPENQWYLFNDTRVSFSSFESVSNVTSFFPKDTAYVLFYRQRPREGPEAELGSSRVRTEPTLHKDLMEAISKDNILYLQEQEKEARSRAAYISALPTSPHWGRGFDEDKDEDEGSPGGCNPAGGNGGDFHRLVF
Method in brief: as §1

UniProt Q9UGI0 = target: T4, UniProt Q9UGI0
T4 sequence (whole entry): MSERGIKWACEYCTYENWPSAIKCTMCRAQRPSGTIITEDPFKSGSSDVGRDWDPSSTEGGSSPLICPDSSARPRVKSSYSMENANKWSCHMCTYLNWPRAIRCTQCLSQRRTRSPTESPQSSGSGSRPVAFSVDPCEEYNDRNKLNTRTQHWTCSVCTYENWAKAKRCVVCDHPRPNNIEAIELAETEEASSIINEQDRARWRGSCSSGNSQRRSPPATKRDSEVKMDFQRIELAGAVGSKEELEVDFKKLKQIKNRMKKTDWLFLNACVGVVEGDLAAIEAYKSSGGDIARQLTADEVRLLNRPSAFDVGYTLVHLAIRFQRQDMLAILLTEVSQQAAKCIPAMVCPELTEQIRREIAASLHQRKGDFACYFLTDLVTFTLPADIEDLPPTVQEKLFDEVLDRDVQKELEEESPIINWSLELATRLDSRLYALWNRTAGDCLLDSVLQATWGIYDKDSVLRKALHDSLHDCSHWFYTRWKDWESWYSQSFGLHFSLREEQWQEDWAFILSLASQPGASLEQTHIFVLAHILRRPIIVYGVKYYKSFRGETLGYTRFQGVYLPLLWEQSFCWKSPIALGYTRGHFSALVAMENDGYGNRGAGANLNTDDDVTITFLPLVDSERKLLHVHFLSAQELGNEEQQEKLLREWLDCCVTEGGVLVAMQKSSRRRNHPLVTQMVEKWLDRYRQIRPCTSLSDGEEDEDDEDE
Method in brief: as §1

YOD1 = target: T5, YOD1 (UniProt Q5VVQ6)
T5 sequence (whole entry): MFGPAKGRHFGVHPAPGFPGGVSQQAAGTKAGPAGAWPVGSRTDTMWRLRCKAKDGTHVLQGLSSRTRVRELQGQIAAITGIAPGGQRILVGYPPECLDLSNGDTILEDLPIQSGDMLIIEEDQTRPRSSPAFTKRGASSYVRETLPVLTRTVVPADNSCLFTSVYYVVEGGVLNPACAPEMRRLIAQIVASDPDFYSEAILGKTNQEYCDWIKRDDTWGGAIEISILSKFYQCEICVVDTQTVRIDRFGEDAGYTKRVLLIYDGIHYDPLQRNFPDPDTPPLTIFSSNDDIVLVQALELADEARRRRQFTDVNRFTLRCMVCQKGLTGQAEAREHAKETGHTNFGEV
Method in brief: as §1

Measured: log2 ratio of Biotin-Ahx-Ub-VS probe labelling

Chain of UniProt P51784 (P51784 whole entry): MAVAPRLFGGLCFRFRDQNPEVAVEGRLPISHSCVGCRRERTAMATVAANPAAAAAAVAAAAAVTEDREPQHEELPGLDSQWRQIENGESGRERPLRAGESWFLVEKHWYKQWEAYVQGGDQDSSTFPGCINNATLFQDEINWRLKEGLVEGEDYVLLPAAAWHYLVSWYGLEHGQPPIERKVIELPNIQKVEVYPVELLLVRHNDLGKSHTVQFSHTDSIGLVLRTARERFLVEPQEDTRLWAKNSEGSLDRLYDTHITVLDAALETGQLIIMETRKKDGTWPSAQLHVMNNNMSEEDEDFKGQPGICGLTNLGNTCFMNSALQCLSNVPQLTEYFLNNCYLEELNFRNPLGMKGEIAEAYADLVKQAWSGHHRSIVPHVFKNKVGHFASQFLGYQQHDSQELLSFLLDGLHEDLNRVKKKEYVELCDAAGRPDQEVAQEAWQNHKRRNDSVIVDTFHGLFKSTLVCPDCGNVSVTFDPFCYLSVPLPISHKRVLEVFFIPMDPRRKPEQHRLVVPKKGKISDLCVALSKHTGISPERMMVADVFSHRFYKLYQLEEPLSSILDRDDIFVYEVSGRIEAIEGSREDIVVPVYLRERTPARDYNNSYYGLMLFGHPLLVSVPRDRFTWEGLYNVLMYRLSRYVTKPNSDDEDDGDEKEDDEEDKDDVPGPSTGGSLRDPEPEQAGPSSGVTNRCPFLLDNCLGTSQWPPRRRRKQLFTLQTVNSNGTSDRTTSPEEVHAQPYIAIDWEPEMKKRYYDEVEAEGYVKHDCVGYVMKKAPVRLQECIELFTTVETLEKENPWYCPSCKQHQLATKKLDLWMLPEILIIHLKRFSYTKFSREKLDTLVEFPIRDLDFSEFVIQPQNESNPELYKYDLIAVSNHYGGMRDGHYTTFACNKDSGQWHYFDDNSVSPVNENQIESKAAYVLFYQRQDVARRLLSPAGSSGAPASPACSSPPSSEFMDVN
Chain of USP9X (Q93008 whole entry, the tested form may be a part): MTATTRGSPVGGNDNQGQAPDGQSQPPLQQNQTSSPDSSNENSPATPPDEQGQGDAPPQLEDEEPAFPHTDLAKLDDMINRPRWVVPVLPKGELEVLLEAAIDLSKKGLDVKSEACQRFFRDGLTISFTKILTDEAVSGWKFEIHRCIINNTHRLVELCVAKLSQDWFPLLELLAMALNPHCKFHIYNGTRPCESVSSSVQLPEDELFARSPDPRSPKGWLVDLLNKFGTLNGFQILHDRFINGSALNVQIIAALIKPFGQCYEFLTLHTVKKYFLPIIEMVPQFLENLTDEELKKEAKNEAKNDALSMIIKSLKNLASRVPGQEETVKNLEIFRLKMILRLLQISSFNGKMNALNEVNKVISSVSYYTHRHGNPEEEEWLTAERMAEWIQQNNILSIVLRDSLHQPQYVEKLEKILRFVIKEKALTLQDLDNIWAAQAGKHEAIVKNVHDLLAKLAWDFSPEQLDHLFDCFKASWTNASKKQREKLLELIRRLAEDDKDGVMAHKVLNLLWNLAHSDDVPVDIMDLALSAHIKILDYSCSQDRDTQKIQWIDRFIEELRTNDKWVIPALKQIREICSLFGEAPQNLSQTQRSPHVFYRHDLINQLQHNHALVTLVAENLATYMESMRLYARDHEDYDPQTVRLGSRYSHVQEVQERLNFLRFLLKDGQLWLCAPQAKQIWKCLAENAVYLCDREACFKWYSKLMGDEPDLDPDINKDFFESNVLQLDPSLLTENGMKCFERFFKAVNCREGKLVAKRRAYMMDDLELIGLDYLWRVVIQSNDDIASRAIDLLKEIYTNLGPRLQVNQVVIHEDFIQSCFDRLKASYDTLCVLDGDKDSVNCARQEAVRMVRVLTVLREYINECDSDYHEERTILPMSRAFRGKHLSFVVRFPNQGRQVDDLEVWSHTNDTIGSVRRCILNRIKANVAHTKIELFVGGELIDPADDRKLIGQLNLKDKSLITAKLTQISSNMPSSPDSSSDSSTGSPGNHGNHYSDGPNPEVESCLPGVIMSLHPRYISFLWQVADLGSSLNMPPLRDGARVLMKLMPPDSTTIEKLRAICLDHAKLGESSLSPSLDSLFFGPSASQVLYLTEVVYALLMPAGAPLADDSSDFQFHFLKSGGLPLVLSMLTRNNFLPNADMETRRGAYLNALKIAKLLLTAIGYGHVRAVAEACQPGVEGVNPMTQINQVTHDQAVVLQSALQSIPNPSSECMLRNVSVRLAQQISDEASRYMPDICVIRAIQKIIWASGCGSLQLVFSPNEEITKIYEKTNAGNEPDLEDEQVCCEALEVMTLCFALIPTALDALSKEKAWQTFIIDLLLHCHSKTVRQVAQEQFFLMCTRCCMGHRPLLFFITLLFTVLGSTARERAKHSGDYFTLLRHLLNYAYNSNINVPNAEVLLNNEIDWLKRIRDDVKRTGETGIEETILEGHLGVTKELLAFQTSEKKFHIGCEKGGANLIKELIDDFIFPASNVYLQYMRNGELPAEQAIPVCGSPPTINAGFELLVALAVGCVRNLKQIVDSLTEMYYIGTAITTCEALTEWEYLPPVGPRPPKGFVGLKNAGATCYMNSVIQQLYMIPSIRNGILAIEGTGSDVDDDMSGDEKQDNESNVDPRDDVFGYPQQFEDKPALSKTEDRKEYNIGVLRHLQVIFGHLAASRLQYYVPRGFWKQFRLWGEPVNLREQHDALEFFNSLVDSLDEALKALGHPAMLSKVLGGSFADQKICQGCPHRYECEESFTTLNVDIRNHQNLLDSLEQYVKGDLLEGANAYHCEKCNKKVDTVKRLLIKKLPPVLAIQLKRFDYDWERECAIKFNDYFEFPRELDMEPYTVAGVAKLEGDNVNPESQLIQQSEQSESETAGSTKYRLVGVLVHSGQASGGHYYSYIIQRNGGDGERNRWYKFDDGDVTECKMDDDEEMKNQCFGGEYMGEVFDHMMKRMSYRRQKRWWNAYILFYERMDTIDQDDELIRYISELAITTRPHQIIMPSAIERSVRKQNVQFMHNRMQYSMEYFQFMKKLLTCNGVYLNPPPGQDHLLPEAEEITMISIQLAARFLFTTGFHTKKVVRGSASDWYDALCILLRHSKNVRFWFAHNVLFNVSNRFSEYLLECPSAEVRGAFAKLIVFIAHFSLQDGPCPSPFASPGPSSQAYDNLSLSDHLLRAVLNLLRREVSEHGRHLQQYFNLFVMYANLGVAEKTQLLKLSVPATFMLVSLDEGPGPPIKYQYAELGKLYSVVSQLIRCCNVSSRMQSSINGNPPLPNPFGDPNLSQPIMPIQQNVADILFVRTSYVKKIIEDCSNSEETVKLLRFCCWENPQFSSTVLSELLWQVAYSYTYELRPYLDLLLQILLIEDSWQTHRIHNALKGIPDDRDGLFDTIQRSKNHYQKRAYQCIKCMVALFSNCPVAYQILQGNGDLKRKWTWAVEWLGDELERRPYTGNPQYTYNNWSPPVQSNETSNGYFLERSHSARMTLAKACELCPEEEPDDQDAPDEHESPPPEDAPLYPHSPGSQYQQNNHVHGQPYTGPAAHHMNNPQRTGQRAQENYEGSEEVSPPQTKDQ
Chain of UniProt O00487 (O00487 whole entry): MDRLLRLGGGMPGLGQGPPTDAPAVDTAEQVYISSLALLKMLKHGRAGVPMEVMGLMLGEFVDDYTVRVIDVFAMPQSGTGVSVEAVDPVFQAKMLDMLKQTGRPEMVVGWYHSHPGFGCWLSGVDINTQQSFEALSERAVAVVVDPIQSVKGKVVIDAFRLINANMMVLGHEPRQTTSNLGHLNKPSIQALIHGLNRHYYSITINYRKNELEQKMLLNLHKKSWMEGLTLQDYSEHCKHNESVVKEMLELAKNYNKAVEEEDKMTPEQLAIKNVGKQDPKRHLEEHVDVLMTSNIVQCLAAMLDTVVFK

Cl.Cn1nc2c(c1CNC(=O)CCl)CCCC2
inactive: USP9X -0.188 | UniProt O00487 0.0603 | UniProt O00507 0.0971 | UniProt P51784 0.0528 | UniProt Q5T2D3 -0.274 | UniProt Q8TE49 -0.529 | UniProt Q9P2H5 -0.23 | UniProt Q9UGI0 -0.319 | YOD1 -0.144

Reference: the supplement of paper PMC11732987, “Enantioselective OTUD7B fragment discovery through chemoproteomics screening and high-throughput optimisation” (Communications Chemistry, 2025)
